The list is not random: actives were taken first. Their share in the collection is about 9%.
IMPase Li inh: membrane-permeable IMPase blocker, potentiated with lithium | CHO-M1 cells, IP1 TR-FRET (IP-One), carbachol + lithium | Potency, µM (titrated, usually from 59.4 µM), actives largely listed as inhibitors | hit rate 0.35% among 210,000 | AID 1457;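 also: IP1 builds up when IMPase is blocked and the TR-FRET signal falls; nearly all actives have a fitted effect of over 50% in size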
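CHO cells stably expressing M1 receptor (2000/well) were cultured 16–30 h, then exposed to compounds with a small lithium addition for 30 min at 37C. IP1 was measured by TR-FRET competition; AC50 from Hill fits.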
LMNA splice mod: LMNA splicing modulation | HeLa LMNA splicing GFP/RFP minigene ratio, 48 h | Potency, µM (series often up to 46.1 µM), most hits filed as inhibitors | hit rate 0.01% among 200,000; active = well fitted inhibition curve with a large enough effect in the signal ratio, with a control signal flat, not every such curve was filed as active; inconclusive = small, poorly fitted or top-dose-only effect, or effect the other way, or a change in a side signal; the % refers to the signal ratio
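S3 HeLa stable clones carrying a lamin A-EGFP splicing minigene plus DsRed2 were seeded at 600 cells/well in Opti-MEM with 2% FBS, pin-dosed and incubated 48 h at 37°C. Acumen cytometry (488 nm) gave the GFP/RFP total-intensity ratio.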
HPGD block: blocks human HPGD enzyme activity; AID 894; purified HPGD, NADH fluorescence kinetic, PGE2 substrate; hit rate 4.3% among 150,000; Potency, µM, usual class: inhibitors; active = well fitted inhibition curve with a large enough effect, not every such curve was filed as active; inconclusive = small, poorly fitted or top-dose-only effect, or another doubt; inactive = no such curve, though single readings can be large or run the other way
Target sequence (P15428 whole entry, looked up): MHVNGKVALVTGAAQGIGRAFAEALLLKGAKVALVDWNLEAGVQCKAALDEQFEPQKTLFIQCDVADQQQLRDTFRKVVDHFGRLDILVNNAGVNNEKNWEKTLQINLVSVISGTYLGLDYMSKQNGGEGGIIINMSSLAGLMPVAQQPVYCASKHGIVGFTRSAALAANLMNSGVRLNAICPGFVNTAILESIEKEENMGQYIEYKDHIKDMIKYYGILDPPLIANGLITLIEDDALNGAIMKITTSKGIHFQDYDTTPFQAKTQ
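NADH formation kinetics: reaction with 30 uM PGE2 and 1 mM NAD+ (final), 20 nM enzyme, Tris-HCl pH 8 with Tween 20, after 15 min compound preincubation at room temperature. Fluorescence change, last versus first of five reads.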
ALDH1A1 inh: inhibitors of human aldehyde dehydrogenase 1A1; Purified ALDH1A1, NADH fluorescence, propionaldehyde substrate; Potency, µM (top dose mostly 75.3 µM), usual class: inhibitors; hit rate 7.3% among 220,000; AID 1030; P00352; active = well fitted inhibition curve with a large enough effect, not every such curve was filed as active; inconclusive = small, poorly fitted or top-dose-only effect, or another doubt; inactive = no such curve, though single readings can be large or run the other way
Target sequence (P00352 whole entry, looked up): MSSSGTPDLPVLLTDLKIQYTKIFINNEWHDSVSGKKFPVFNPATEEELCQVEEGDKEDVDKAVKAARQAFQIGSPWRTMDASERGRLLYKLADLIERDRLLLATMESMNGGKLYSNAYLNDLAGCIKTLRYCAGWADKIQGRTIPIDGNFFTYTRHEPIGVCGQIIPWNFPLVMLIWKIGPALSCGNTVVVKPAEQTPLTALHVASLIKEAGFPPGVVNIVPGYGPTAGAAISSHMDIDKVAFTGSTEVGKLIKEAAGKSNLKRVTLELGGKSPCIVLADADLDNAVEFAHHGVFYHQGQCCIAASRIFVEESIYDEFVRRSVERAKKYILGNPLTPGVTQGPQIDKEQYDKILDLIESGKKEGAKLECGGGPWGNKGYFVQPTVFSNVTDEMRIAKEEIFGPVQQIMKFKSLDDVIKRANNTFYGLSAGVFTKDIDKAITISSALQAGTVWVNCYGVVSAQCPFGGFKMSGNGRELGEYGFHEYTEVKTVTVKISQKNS
Luc counter: Kinase-Glo luciferase inhibition (counter-screen) | AID 1379 | Potency, µM (titrated, usually from 38.3 µM), usual class: inhibitors | hit rate 0.28% among 200,000 | Kinase-Glo luciferase, ATP luminescence, 8 min | Q27757; also: nearly all actives have a fitted effect of over 60% in size
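Kinase-Glo luciferase light output from ATP and luciferin was measured with 10 uM ATP, within the enzyme's linear range. Buffer: 50 mM imidazole pH 7.2, 50 mM KCl, 7 mM MgCl2, 0.01% Tween 20, 0.05% BSA; luminescence read after 8 min at ambient temperature.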
Each line names hits and unclear results; the compound was inactive in the other large screens. Unless noted, calls follow the shape of the dose curve; as a rule, active = well fitted curve in the direction sought with a large enough effect; inconclusive = small, poorly fitted or top-dose-only effect, or another doubt; inactive = no such curve, though single readings can be large; an effect the other way counts as inactive or inconclusive.

O=C1NN(c2ccccc2)C(=O)/C1=C\c1cccc(OC(=O)c2cccs2)c1	HPGD block 2.5µM, ALDH1A1 inh 7.9µM
COc1ccc(C(=O)NC=C2C(=O)OC(C)(C)OC2=O)cc1	ALDH1A1 inh 13µM (no result: LMNA splice mod, HPGD block)
O=C(O)CNC(=O)c1ccccc1Br	LMNA splice mod inconclusive (no result: HPGD block)
CCOc1cc(N2CCOCC2)c(OCC)cc1NC(=O)C(C)(C)C	none (no result: HPGD block)
O=C(Nc1ccc(O)cc1)C1CCCO1 (centres undefined)	none
CCOC(=O)C1=C(C)Nc2ccccc2N=C1NC(=O)C(c1ccccc1)c1ccccc1	ALDH1A1 inh 0.14µM (no result: LMNA splice mod, HPGD block)
Cc1c(-c2ncn[nH]2)sc(C#N)c1-c1ccccc1	ALDH1A1 inh 25µM (no result: HPGD block)
CCOC(=O)c1c(NC(=O)CSc2c[nH]c3ccccc23)sc2c1CCC2	LMNA splice mod inconclusive, ALDH1A1 inh inconclusive
CCOC(=O)N1CCC(NC(=O)CCCN2C(=O)CSc3ncccc32)CC1	LMNA splice mod inconclusive
COc1cc(OC)cc(C(=O)NCC(c2cccs2)S(=O)(=O)c2ccc(F)c(C)c2)c1 (centres undefined)	none (no result: IMPase Li inh, HPGD block, ALDH1A1 inh, Luc counter)
CCOC(=O)c1[nH]c2c(c1-c1ccccc1)C(=O)CC(c1ccc(OCC)cc1)C2 (centres undefined)	none
O=C(O)CSc1nnc(-c2ccccc2)o1	none
Cc1cc(C)c2c(CN3CCN(Cc4ccc5c(c4)OCO5)CC3)cc(=O)oc2c1	LMNA splice mod inconclusive, ALDH1A1 inh 12.6µM
COc1ccc(C(=O)n2nc(C)c(Br)c2C)cc1	ALDH1A1 inh 10µM
O=C(c1ccco1)N1CCN(c2nnc(-c3ccccc3)c3ccccc23)CC1	ALDH1A1 inh 25µM
COc1ccccc1NS(=O)(=O)c1cc(NC(=O)c2cccs2)ccc1N1CCCC1	HPGD block 8.91µM, ALDH1A1 inh 12.6µM
Cc1ccc(S(=O)(=O)Oc2ccc(/C=C(/NC(=O)c3ccccc3)C(=O)NCCCC(=O)O)cc2)cc1	ALDH1A1 inh 2.8µM (no result: LMNA splice mod, HPGD block)
COc1ccc(NS(=O)(=O)c2cccc(C(=O)N/N=C/c3ccccn3)c2)cc1	none (no result: HPGD block)
Cc1cc2oc(=O)cc(CN3CCN(Cc4ccc5c(c4)OCO5)CC3)c2cc1C	none
CC(=O)Nc1ccc(S(=O)(=O)n2nc(-c3ccc(C)cc3)nc2N)cc1	LMNA splice mod inconclusive, HPGD block 6.3µM
Cc1nn(C(=O)c2ccco2)c(C)c1Br	ALDH1A1 inh inconclusive
COc1ccc(C)cc1NC(=O)C(c1ccccc1)N1CCNC(=O)C1 (centres undefined)	ALDH1A1 inh 18µM (no result: HPGD block)
COc1cc(OC)c(NC(=O)CCc2ccccc2)cc1Cl	HPGD block 16µM
CCOc1ccc2[nH]c(=O)c(CN(CCO)Cc3nnnn3CCc3ccccc3)cc2c1	ALDH1A1 inh inconclusive
COC(=O)C/C=C\[C@@H](C)[C@@H](/C=N\O[C@@H]1O[C@H](COC(C)=O)[C@@H](OC(C)=O)[C@H](OC(C)=O)[C@H]1OC(C)=O)NS(=O)(=O)c1ccc(C)cc1	none (no result: IMPase Li inh, LMNA splice mod, HPGD block, Luc counter)
COC(=O)c1ccc(N=NNc2ccccc2)cc1	HPGD block 25.1µM, ALDH1A1 inh inconclusive
CCOc1nc(-c2ccccc2O)nc2ccccc12	HPGD block 13µM
CC(=O)Nc1ccc(C(=O)CSc2nc3ccccc3n2CC(=O)N2CCCC2)cc1	HPGD block inconclusive, ALDH1A1 inh 25µM
O=C(c1ccc(NS(=O)(=O)c2cccs2)cc1)N1CCN(c2ccccc2Cl)CC1	ALDH1A1 inh inconclusive (no result: HPGD block)
CCN1C(=O)C(O)(CC(=O)c2cccc(-n3cccc3)c2)c2ccccc21 (centres undefined)	ALDH1A1 inh 4.5µM (no result: HPGD block)
O=C(CCN1CCC(c2ccccc2)C1)c1cccs1 (centres undefined)	LMNA splice mod inconclusive, ALDH1A1 inh 0.126µM
COc1ccc(N2C(=O)C(CN3CCN(C)CC3)C2c2ccccc2)cc1 (centres undefined)	none (no result: HPGD block)
COc1ccc(S(=O)(=O)N2CCCN(S(=O)(=O)c3ccc(OC)c(C)c3)CC2)cc1C	LMNA splice mod inconclusive
CCc1nc(NCCCN2CCOCC2)c2oc3ccccc3c2n1	none
CSc1cnn(-c2ccccc2)c(=O)c1SC	IMPase Li inh 11µM, ALDH1A1 inh inconclusive
CC(C)C[C@@H](CC(=O)N[C@@H](CCC(=O)O)CC(=O)O)NC(=O)[C@@H]1CNCC[C@H]1NC(=O)C[C@H](CCCN)NC(=O)C[C@H](Cc1c[nH]c2ccccc12)NC(=O)[C@@H]1CNCC[C@H]1N	ALDH1A1 inh inconclusive (no result: LMNA splice mod)
Cc1nnc(C)n1/N=C/C=C/c1ccccc1	none
CC(=O)NC1=NC(=O)C(C)S1 (centres undefined)	none
COCCNC(=O)CSc1nnc(NC(=O)Nc2ccc(C)cc2)s1	none (no result: IMPase Li inh, HPGD block, ALDH1A1 inh, Luc counter)
CCCCc1ccc(NC(=S)Nc2ccc(Nc3ccc(OC)cc3)cc2)cc1	LMNA splice mod inconclusive, HPGD block inconclusive, ALDH1A1 inh 7.08µM
CCCCNC(=S)N(C)N=C1CCC(c2ccccc2)CC1 (centres undefined)	LMNA splice mod inconclusive, ALDH1A1 inh 0.63µM (no result: HPGD block)
O=C(O)c1ccc(-n2c(-c3cc(-c4ccco4)[nH]n3)n[nH]c2=S)cc1	HPGD block inconclusive, ALDH1A1 inh inconclusive
CCOC(=O)c1sc2nc3c(cc2c1N)COC(C)(C)C3	ALDH1A1 inh inconclusive
CC(=O)OCC1(C)CN(c2ccccc2)N(C(C)=O)C1=O (centres undefined)	ALDH1A1 inh inconclusive (no result: LMNA splice mod, HPGD block)
Cn1nc(N)nc1N1CCN(c2ccc(F)cc2)CC1	none (no result: HPGD block)
CCCc1nnc(NC(=O)Cn2c(=O)oc3ccccc32)s1	HPGD block 28.2µM, ALDH1A1 inh 10µM
CC1CCCCN1S(=O)(=O)c1ccc(C(=O)Nc2sccc2C(N)=O)cc1 (centres undefined)	LMNA splice mod inconclusive, HPGD block 28µM, ALDH1A1 inh 14µM
O=C(C1COc2ccccc2O1)N1CCN(c2ccccc2Cl)CC1 (centres undefined)	LMNA splice mod inconclusive (no result: HPGD block)
Cc1cc(NS(=O)(=O)c2ccc(NC(=O)c3cc(-c4ccccc4Cl)nc4ccccc34)cc2)no1	none
O=C(Nc1ccc2c(c1)OCO2)c1ccc2c(c1)OCO2	ALDH1A1 inh inconclusive, Luc counter inconclusive
O=C(O)c1c(NC(=O)c2cccc3ccccc23)sc2c1CCC2	HPGD block 16µM, ALDH1A1 inh inconclusive
Cc1ccc(-c2ccc(C(=O)Nc3ccccc3)o2)c2ccccc12	LMNA splice mod inconclusive, HPGD block inconclusive, ALDH1A1 inh inconclusive
Cc1occc1C(=O)N1CCN(S(C)(=O)=O)CC1	ALDH1A1 inh 20µM
COc1nc(N/N=C/c2cc3c(cc2Br)OCO3)nc(N2CCOCC2)n1	ALDH1A1 inh 7.9µM (no result: IMPase Li inh, HPGD block, Luc counter)
CCN=C1SC(CC(=O)Nc2ccc(C(F)(F)F)cc2)C(=O)N1CC (centres undefined)	none
O=c1c(-c2cc(F)cc(F)c2)nc2cnc(Oc3ccccc3)nc2n1C1CC1	ALDH1A1 inh inconclusive (no result: LMNA splice mod)
N#C/C(=C\c1ccc(OCc2ccc(C(=O)O)cc2)cc1)C(=O)N1CCOCC1	HPGD block 14µM
Cc1oc(-c2cccc(F)c2)nc1CN(Cc1ccccc1)C[C@@H]1CCC(=O)N1	none (no result: LMNA splice mod, HPGD block, Luc counter)
CCOc1cc(C(=O)Nc2ccc(C)cc2C)ccc1OCC(=O)N1CCCCC1	none
CCOC(=O)CSC1=C(C#N)C(c2ccc(F)cc2)C(C(C)=O)=C(C)N1 (centres undefined)	ALDH1A1 inh 22µM
